The results in this text go back to PubChem BioAssay (Tox21).

Structures are written as SMILES. A number with no mark means an inactive call. Records with an inconclusive call do not appear. Active and inactive are the calls of the source. Unless noted, calls come from the whole dose curve; as a rule, active = well fitted curve in the direction sought with a large enough effect in the repeat runs; inconclusive = weak or mixed curves; inactive = no such curve, though single readings can be large; an effect the other way counts as inactive or inconclusive.

Assay [1] in a line: qHTS assay for small molecule agonists of the p53 signaling pathway (AID 651631; calls by dose curve; note: nearly all actives have a fitted effect of over 15% in size; note: potency is the fitted concentration of half-maximal effect). Put shortly:
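p53RE-bla HCT-116 cells; compounds 16 h, 37 °C; LiveBLAzer B/G FRET substrate 2 h RT; fluorescence intensity read-out, qHTS format.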
A general note: Quantitative high-throughput screening tests each substance at several concentrations.

A short description of assay [2]: qHTS assay for small molecules that induce genotoxicity in human embryonic kidney cells expressing luciferase-tagged ATAD5 (AID 651632). Note: nearly all actives have a fitted effect of over 15% in size. In outline: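 Luminescent reporter readout, HEK293T ATAD5-luc line: 16 hr drug exposure (37C, 5% CO2) followed by Amplite, 30 min RT.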
A short description of assay [3]: qHTS assay for small molecule agonists of the p53 signaling pathway - cell viability (AID 651633; calls by dose curve;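 note: p53RE-bla HCT reporter cells with a stable beta-lactamase p53 reporter; series mostly up to about 83 µM; nearly all actives have a fitted effect of over 30% in size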). In outline:
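Viability counter-read: CellTiter-Glo luminescence (30 min, room temperature) in the same p53RE-bla plates. These plates had been exposed to compounds for 16 h at 37 C.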

Assay [4] is described as follows: qHTS assay for small molecules that induce genotoxicity in human embryonic kidney cells expressing luciferase-tagged ATAD5 - cell viability (AID 651634; calls by dose curve; note: nearly all actives have a fitted effect of over 25% in size). In outline: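 Viability read: CellTiter-Fluor fluorescence, 30 min at 37C. Cells: HEK293T, luciferase-tagged ATAD5. Exposure: 15.5 hr, 37C, 5% CO2, compound or DMSO vehicle.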
Assay [5] can be described thus: qHTS assay to test for compound auto fluorescence at 590 nm (red) in HepG2 cells (AID 720674). Put shortly:
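We screened compounds on adherent HepG2 cells, incubating them for an hour at 37 C in 5% CO2 before reading emission at 590 nm under 540 nm excitation; values reflect equivalence to Rose Bengal sodium fluorescence.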

A short description of assay [6]: qHTS assay to test for compound auto fluorescence at 535 nm (green) in HepG2 cells (AID 720675).
Assay [7] in a line: qHTS assay to test for compound auto fluorescence at 535 nm (green) in HEK293 cells (AID 720680).
Assay [8] is described as follows: qHTS assay to test for compound auto fluorescence at 460 nm (blue) in HEK293 cell free culture (AID 720681). In outline:
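Blue fluorescence (Ex 405/Em 460 nm, triamterene-equivalent) was read immediately after pin transfer of compound or DMSO into medium (DMEM, 10% FBS) without cells.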

Assay [9] in a line: qHTS assay to test for compound auto fluorescence at 535 nm (green) in HEK293 cell free culture (AID 720682). Put shortly:
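Cell-free medium (DMEM, 10% FBS) receives compound or DMSO by pintool. Plate read directly at Ex 485/Em 535 nm. Signal converted to fluorescein equivalency.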

Assay [10] in a line: qHTS assay to test for compound auto fluorescence at 590 nm (red) in HEK293 cell free culture (AID 720683). In outline: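 Red-channel autofluorescence of compounds in culture medium (DMEM, 10% FBS), no cells, measured at 540/590 nm. Rose Bengal sodium is the reference fluorophore for equivalence.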
A short description of assay [11]: qHTS assay to test for compound auto fluorescence at 590 nm (red) in HepG2 cell free culture (AID 720684). In outline:
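Steps: dispense MEM/10% FBS medium, no cells; pin compound or DMSO vehicle; read red channel, Ex/Em 540/590 nm. Output given as Rose Bengal sodium equivalents.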

A short description of assay [12]: qHTS assay to test for compound auto fluorescence at 460 nm (blue) in HepG2 cell free culture (AID 720685). Put shortly: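 Compound (23 nL) or DMSO pinned into cell-free MEM with 10% FBS; blue fluorescence read at 405/460 nm excitation/emission, expressed as auto-fluorescence equivalency to triamterene.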
Assay [13] can be described thus: qHTS assay to test for compound auto fluorescence at 535 nm (green) in HepG2 cell free culture (AID 720686).
The nature of assay [14]: qHTS assay to test for compound auto fluorescence at 460 nm (blue) in HepG2 cells (AID 720687). Put shortly:
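Blue-channel autofluorescence (Ex/Em 405/460 nm, triamterene-equivalent) was measured after 1 hr compound exposure at 37 C, 5% CO2. Cells were HepG2, plated overnight at 37 C in MEM plus 10% FBS.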

Assay [15] has as its target Glucocorticoid receptor (Homo sapiens) (UniProt P04150). The assay can be described thus: qHTS assay to identify small molecule agonists of the glucocorticoid receptor (GR) signaling pathway (AID 720691; active = well fitted activation curve with a large enough effect in the signal ratio in the repeat runs, not every such curve was filed as active; the % refers to the signal ratio). Put shortly:
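qHTS in GR-bla HeLa cells: 4 h settling at 37 C/5% CO2, 18 h compound incubation at 37 C, 2 h LiveBLAzer B/G FRET substrate at room temperature, fluorescence intensity measured.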

The nature of assay [16]: qHTS assay for small molecule disruptors of the mitochondrial membrane potential - cell viability (AID 720634; calls by dose curve;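 note: human HepG2 liver cancer cells; series mostly up to about 83 µM; nearly all actives have a fitted effect of over 20% in size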). In outline:
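HepG2, 1 hr compound, 37 C. ATP luminescence via CellTiter-Glo, 30 min RT, same well as m-MPI.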

The nature of assay [17]: qHTS assay to test for compound auto fluorescence at 460 nm (blue) in HEK293 cells (AID 720678). Put shortly: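 Measured: blue fluorescence (Ex 405/Em 460 nm) of compound-treated HEK293 cells, incubated overnight at 37C with 5% CO2 and scaled to triamterene equivalents.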
Assay [18] in a line: qHTS assay to test for compound auto fluorescence at 590 nm (red) in HEK293 cells (AID 720679). In outline: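 Using HEK293 cells at 2,000 per well, the screen added 23 nL of each compound after cell attachment and incubated overnight (37C, 5% CO2). The plate reader then captured red-label fluorescence, Ex/Em 540/590nm.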
For assay [19], the target named is Glucocorticoid receptor (Homo sapiens) (UniProt P04150). The assay can be described thus: qHTS assay to identify small molecule antagonists of the glucocorticoid receptor (GR) signaling pathway (AID 720692; active = well fitted inhibition curve with a large enough effect in the signal ratio in the repeat runs, not every such curve was filed as active; the % refers to the signal ratio). In outline:
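Inhibition of glucocorticoid signalling is measured in HeLa cells with a GRE-controlled beta-lactamase reporter; cells are co-treated with compound and 5 nM dexamethasone (final) for 18 h before FRET substrate readout.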

Assay [20] is described as follows: qHTS assay for small molecule disruptors of the mitochondrial membrane potential (AID 720635). Put shortly: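 Mitochondrial membrane potential tracked with Mito-MPS dye, red aggregates (ex 540/em 590 nm) against green monomers (ex 490/em 535 nm). Compound treatment 1 hr at 37C, dye 30 min in HepG2.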
% is set by controls: 0 for no effect and ±100 for the full control effect.

Glucocorticoid receptor (Homo sapiens), sequence (P04150 whole entry, looked up): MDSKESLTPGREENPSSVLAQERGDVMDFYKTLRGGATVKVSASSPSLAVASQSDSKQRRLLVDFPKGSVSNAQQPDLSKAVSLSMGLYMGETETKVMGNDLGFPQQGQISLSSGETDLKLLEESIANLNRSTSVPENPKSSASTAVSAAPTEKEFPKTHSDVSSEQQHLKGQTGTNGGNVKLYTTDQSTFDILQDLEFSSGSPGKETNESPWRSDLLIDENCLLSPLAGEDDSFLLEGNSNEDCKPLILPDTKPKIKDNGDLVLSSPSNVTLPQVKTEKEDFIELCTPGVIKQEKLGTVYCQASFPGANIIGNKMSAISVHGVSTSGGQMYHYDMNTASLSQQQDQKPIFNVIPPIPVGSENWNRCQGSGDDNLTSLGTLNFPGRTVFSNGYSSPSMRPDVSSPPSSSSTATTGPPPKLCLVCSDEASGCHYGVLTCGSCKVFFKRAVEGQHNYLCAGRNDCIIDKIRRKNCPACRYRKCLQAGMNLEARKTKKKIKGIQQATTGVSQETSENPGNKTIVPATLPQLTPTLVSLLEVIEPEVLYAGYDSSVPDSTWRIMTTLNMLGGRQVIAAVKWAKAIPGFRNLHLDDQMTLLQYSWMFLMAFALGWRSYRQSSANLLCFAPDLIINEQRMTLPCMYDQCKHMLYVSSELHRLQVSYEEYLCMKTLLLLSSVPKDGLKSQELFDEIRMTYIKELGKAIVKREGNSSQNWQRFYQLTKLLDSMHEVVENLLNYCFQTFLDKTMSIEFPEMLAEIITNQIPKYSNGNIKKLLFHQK

Regarding `CCCc1nn(C)c2c(=O)[nH]c(-c3cc(S(=O)(=O)N4CCN(C)CC4)ccc3OCC)nc12`, the Potency entry in assay [1], in assay [2], in [3], in assay [4] and in assay [15] was “inactive” in each case. The compound was classed as inactive in assay [5], in [6], in [7], in assay [8], in assay [9] and in assay [10]. Besides, the compound was called inactive in assay [11], in [12], in [13] and in assay [14].

`Nc1ccn([C@@H]2O[C@H](CO)[C@@H](O)C2(F)F)c(=O)n1`: the Potency in [1] is 106 nM (active). In addition, the Potency entry in assay [2], in assay [4] and in [15] was “inactive” in each case. Besides, the result in assay [16], in assay [5], in assay [6], in assay [17], in [7] and in [8] was inactive. Further, the compound was classed as inactive in [9], in assay [10], in assay [11] and in assay [13].

With `CC(C)C[C@@H](N)C(=O)O`, the Potency result in assay [1], in [2], in assay [3], in assay [4] and in assay [15] was “inactive” throughout. Further, the outcome in assay [5], in [6], in assay [17], in assay [7], in [8] and in [9] was inactive. The outcome in assay [10], in assay [11], in [13] and in assay [14] was inactive.

Consider `CC(C)COC(=O)c1ccc(N)cc1`, for which the Potency entry in assay [1], in assay [3], in assay [4], in [15] and in assay [19] was “inactive” each time. Also, the compound was called inactive in assay [16], in assay [5], in assay [6], in [17], in [18] and in assay [7]. Also, the result in assay [8], in assay [9], in assay [10], in [11], in assay [12] and in assay [13] was inactive. For the same compound, the outcome in assay [14] was inactive.

For `CCC(C)(CN(C)C)OC(=O)c1ccccc1` (stereo unspecified), the Potency entry in [1], in assay [3], in assay [4], in assay [20] and in assay [19] was “inactive” each time. The compound was classed as inactive in [16]. Also, the fluorescence, relative to Rose Bengal in assay [5] was -0.657% [at 18.6 µM]. The results for the fluorescence, % of fluorescein control in [6] and in assay [13] were -0.164% [at 18.6 µM] and 0.0276% [at 18.6 µM], respectively. In assay [17], the fluorescence, % of triamterene is 0.148% [at 18.6 µM]. Also, the fluorescence, % of fluorescent control is 0.273% [at 18.6 µM] in assay [18]; -0.0658% [at 18.6 µM] in [8]; -0.827% [at 18.6 µM] in assay [10]; 0.131% [at 18.6 µM] in [12]; -0.0227% [at 18.6 µM] in assay [14]. Also, the fluorescence, % of fluorescein in assay [7] is -0.0159% [at 18.6 µM]. Also, the activity change in assay [9] is -0.158% [at 18.6 µM]. For the same compound, the fluorescence, % of Rose Bengal in assay [11] is -0.0837% [at 18.6 µM].

Regarding `CC(=O)C1CCCCC1=O` (stereo unspecified), the Potency entry in assay [1], in [2], in assay [3], in assay [4] and in [15] was “inactive” throughout. For the same compound, the compound was called inactive in [5], in assay [6], in assay [17], in assay [18], in assay [7] and in [8]. The outcome in assay [9], in [10], in assay [11], in assay [12] and in [13] was inactive.

With `NC(=O)Cc1cccc2ccccc12`, the Potency entry in [1], in [3], in assay [4], in [15] and in assay [19] was “inactive” throughout. In addition, the call in [16], in [5], in assay [6], in assay [17], in assay [18] and in [7] was inactive. Also, the call in assay [8], in assay [9], in assay [10], in [12], in assay [13] and in [14] was inactive.

For `CCOC(=O)CCC(=O)OCC`, the Potency entry in assay [1], in [2], in assay [3], in [4], in assay [15] and in [19] was “inactive” throughout. The call in assay [5], in [6], in [17], in [18], in [7] and in assay [8] was inactive. In addition, the compound was classed as inactive in [9], in [10], in assay [11], in [12], in [13] and in assay [14].
